ATXN2 expr inh: Primary qHTS for Inhibitors of ATXN expression; Potency, µM (series often up to 57 µM), usual class: inhibitors; HEK-293 ATXN2-luciferase reporter, luminescence, 24 h; 360,000 tested, 0.72% active; note: nearly all actives have a fitted effect of over 55% in size
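ATXN2-luciferase reporter cells (luciferase flanked by upstream and downstream ATXN2 gene portions) were treated 24 h at 37 °C with compounds at up to 57 uM. SteadyGlo luminescence gave expression; GF-AFC fluorescence gave viability.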
S2 tox: Viability Counterscreen for Primary qHTS for Inhibitors of ATXN expression | S2 cells (HEK-293 line with an ATXN2-luciferase reporter) viability, CellTiter-Fluor protease fluorescence, 24 h | Potency, µM (doses to about 56.7 µM), hits mostly cytotoxic | 400,000 tested, 0.49% active | AID 651635, 2014; note: nearly all actives have a fitted effect of over 40% in size
USP2a block: qHTS Assay for Inhibitors of Ubiquitin-specific Protease USP2a Using CHOP2 as the Reporter | Potency, µM (doses to about 38.3 µM), most hits filed as inhibitors | AID 463254, 2010 | USP2 core, Ub-CHOP2 coupled fluorogenic reporter, 485/531 | 330,000 tested, 0.01% active | Ubiquitin carboxyl-terminal hydrolase 2 (Homo sapiens), O75604
Target sequence (O75604 whole entry, looked up): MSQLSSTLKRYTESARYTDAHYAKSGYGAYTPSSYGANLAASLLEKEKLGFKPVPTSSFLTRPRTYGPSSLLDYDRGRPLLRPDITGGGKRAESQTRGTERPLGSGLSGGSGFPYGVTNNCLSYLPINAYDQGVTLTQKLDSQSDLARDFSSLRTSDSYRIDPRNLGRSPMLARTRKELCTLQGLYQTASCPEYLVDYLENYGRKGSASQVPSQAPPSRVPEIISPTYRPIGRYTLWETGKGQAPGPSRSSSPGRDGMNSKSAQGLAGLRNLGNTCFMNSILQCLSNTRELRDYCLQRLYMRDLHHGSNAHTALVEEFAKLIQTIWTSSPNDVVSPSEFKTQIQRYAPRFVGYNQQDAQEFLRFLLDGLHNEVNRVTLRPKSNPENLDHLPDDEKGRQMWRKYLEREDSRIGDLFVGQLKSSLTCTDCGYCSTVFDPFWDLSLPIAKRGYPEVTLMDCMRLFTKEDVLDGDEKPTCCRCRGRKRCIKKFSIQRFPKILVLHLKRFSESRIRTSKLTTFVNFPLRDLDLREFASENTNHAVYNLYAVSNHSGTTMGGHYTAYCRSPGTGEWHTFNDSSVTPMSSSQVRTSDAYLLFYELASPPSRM
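USP2 core (10nM final) preincubated 30min RT with compound in 20mM Tris-HCl pH 8.0, 2mM CaCl2, 2mM beta-mercaptoethanol, 0.05% CHAPS; 25nM Ub-CHOP2 plus 25nM reporter substrate added, fluorescence (Ex485/Em531) read after 60min.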
IL1B secr inh: qHTS for Inhibitors of Inflammasome Signaling: IL-1-beta AlphaLISA Primary Screen. THP-1 LPS/ATP IL-1B secretion, AlphaLISA, 16 h; hits give low values. 360,000 tested, 4.7% active. activity change, % at 57.5 µM; in the data active = activity change below about -50%; inconclusive = mostly about -30% to -49%
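Secreted IL-1B measured by AlphaLISA bead assay after 16 h compound exposure of THP-1 cells; compounds (final up to 57.5 uM) added 1 h before LPS (250 ng/mL) and ATP (1.25 mM) stimulation; lower signal means less secretion.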
USP1 inh: Inhibitors of USP1/UAF1: Primary Screen; Ubiquitin carboxyl-terminal hydrolase 1 (Homo sapiens), O94782; recombinant USP1/UAF1, Ub-Rhodamine cleavage fluorescence; Potency, µM (doses to about 57.1 µM), hits mostly inhibitors; 390,000 tested, 0.23% active; note: nearly all actives have a fitted effect of over 60% in size
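High-throughput fluorogenic screen: 1nM USP1/UAF1 complex, Ub-Rho substrate 150nM final, 50mM HEPES pH 7.8 with 0.5mM EDTA, 0.1 mg/ml BSA, 1mM TCEP and 0.01% Tween-20.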
A number is an active result; ! = a repeat was not active; [ ] = dose if it differs, or a comment. Only some compounds are listed: those with a hit (about 4.8% of all), similar ones and a draw of the others. Unless noted, calls come from the whole dose curve; as a rule, active = well fitted curve in the direction sought with a large enough effect; inconclusive = small, poorly fitted or top-dose-only effect, or another doubt; inactive = no such curve, though single readings can be large; an effect the other way counts as inactive or inconclusive.

`O=S(=O)(Nc1ccc2oc3c(c2c1)CCCC3)c1cc(Cl)ccc1Cl` gave ATXN2 expr inh inactive, S2 tox inactive and USP1 inh inactive.
`COc1ccc(C(=O)/C=C/c2cc(OC)c(O)c(OC)c2)c(F)c1` gave ATXN2 expr inh inconclusive, S2 tox inconclusive, USP2a block inactive, IL1B secr inh -100 and USP1 inh inactive.
`O=C(c1ccccc1)c1ccc(OCCCN2CCCCC2)cc1` gave ATXN2 expr inh inactive, S2 tox inactive, USP2a block inactive, IL1B secr inh -59.2 and USP1 inh inactive.
For COc1ccccc1CNC(=O)COC(=O)C12CC3CC(CC(O)(C3)C1)C2 the results were S2 tox inactive, USP2a block inactive, IL1B secr inh inactive and USP1 inh inactive.
For CC1(C)CC(=O)C2=C(C1)OC1=C(C(=O)CC(C)(C)C1)C2c1ccc(O)c([N+](=O)[O-])c1 the results were S2 tox inconclusive, USP2a block inactive, IL1B secr inh inactive and USP1 inh inactive.
Screening O=Cc1c(Cl)nc2ccccn2c1=O returned ATXN2 expr inh inactive, S2 tox inactive, USP2a block inactive, IL1B secr inh -99.1 and USP1 inh inactive.
`COc1ccc(-c2csc(C)n2)cc1` gave ATXN2 expr inh inactive, S2 tox inactive, USP2a block inactive, IL1B secr inh inactive and USP1 inh inactive.
CCCC(=O)Nc1nc(-c2ccc(Cl)s2)cs1 was read as ATXN2 expr inh inactive, S2 tox inactive, USP2a block inactive, IL1B secr inh inactive and USP1 inh inactive.
`CCCCCOc1ccc(CN2CCOCC2)cc1Cl` gave ATXN2 expr inh inactive, S2 tox inactive, USP2a block inactive, IL1B secr inh inactive and USP1 inh inactive.
COc1ccc(OC)c(NC(=O)C(C)n2nc(C)c3c(C)n(-c4ccccc4)nc3c2=O)c1 (centres undefined) was read as ATXN2 expr inh inactive, S2 tox inactive and USP1 inh inactive.
For COc1ccc(C(=O)C2CCCN(C(=O)/C=C/c3ccccn3)C2)c(C)c1 (centres undefined) the results were ATXN2 expr inh inactive[11.3 µM], S2 tox inactive, USP2a block inactive, IL1B secr inh inactive and USP1 inh inactive.
For C#CCOCCOCCOCCNc1nc(N2CCN(C(=O)CCCCCCCCCCNC(=O)[C@H]([C@@H](C)CC)n3cc(CCCCCN)nn3)CC2)nc(N2CCN(C(=O)CCCCCCCCCCNC(=O)[C@@H]([C@H](C)O)n3cc(C)nn3)CC2)n1 the results were ATXN2 expr inh 16µM, S2 tox 16µM, USP2a block 10µM, IL1B secr inh -68 and USP1 inh inactive.
`COc1ccc(/C=N/Nc2cc(N(C)C)nc(N(C)C)n2)cc1` gave ATXN2 expr inh inactive, S2 tox inactive, USP2a block inactive, IL1B secr inh -75 and USP1 inh inconclusive.
For Cc1ccc(S(=O)(=O)N2CCOCC2)c2nsnc12 the results were ATXN2 expr inh inactive, S2 tox inactive, USP2a block inactive, IL1B secr inh inactive and USP1 inh inactive.
For Cc1ccc2cc(CN(CCc3ccccc3)C(=S)NCCCN(C)C)c(=O)[nH]c2c1 the results were ATXN2 expr inh inconclusive, S2 tox inconclusive, USP2a block inactive, IL1B secr inh inconclusive and USP1 inh inactive.
For O=C(C1=C[C@@H](C2CCCCC2)C[C@@H](OCc2ccc(CO)cc2)O1)N1CCN(Cc2ccccc2)CC1 the results were ATXN2 expr inh inconclusive, USP2a block inactive, IL1B secr inh -59.0 and USP1 inh inactive.
Screening O=C1C(=O)N(Cc2ccncc2)C(c2ccccc2F)/C1=C(\O)c1ccc2c(c1)OCCO2 (centres undefined) returned ATXN2 expr inh inactive, S2 tox inactive, USP2a block inactive, IL1B secr inh inactive and USP1 inh inactive.
`O=C(Nc1ccccc1)C1=C[C@H](c2ccc(Br)cc2)C[C@H](OCc2ccc(CO)cc2)O1` gave ATXN2 expr inh inactive, S2 tox inconclusive, USP2a block inactive, IL1B secr inh -52.9 and USP1 inh inactive.
Screening CCN1C/C(=C\c2cccc([N+](=O)[O-])c2)C(=O)/C(=C/c2cccc([N+](=O)[O-])c2)C1 returned ATXN2 expr inh 3.5µM, S2 tox 4.5µM, USP2a block inactive, IL1B secr inh -104 and USP1 inh inactive.
Cc1ccc2sc(N(CCCN(C)C)C(=O)c3ccc(S(=O)(=O)N(C)C4CCCCC4)cc3)nc2c1C was read as ATXN2 expr inh inconclusive, USP2a block inactive, IL1B secr inh inconclusive and USP1 inh inactive.
Screening CCCCNc1c(-c2ccc(SC3CCCCC3)c(OC)c2)nc2ccc(C)cn12 returned ATXN2 expr inh inconclusive, S2 tox inconclusive, USP2a block inactive, IL1B secr inh -68! and USP1 inh inconclusive.
For Cc1ccc(C(C)C)c(OCCCNCc2cccnc2)c1 the results were ATXN2 expr inh inactive, S2 tox inactive, USP2a block inactive, IL1B secr inh inactive and USP1 inh inactive.
Screening CCOC(=O)CSc1nc(=O)n2cc(C)ccc2n1 returned ATXN2 expr inh inactive, S2 tox inconclusive, USP2a block inactive, IL1B secr inh inactive and USP1 inh inactive.
For Cc1cc(Nc2cccc(C(F)(F)F)c2)nc2ccc(NC(=O)c3cccnc3)cc12 the results were ATXN2 expr inh inconclusive, S2 tox 18µM and USP1 inh inactive.
`CCOC(=O)Nc1ccc2c(c1)N(C(=O)CCN1CCOCC1)c1ccccc1S2=O` (centres undefined) gave ATXN2 expr inh inactive, S2 tox inconclusive, USP2a block inactive, IL1B secr inh -62.7 and USP1 inh inactive.
Screening OC1CCN(c2cc(-c3ccccc3)nc3cc(-c4ccc(F)cc4)nn23)CC1 returned ATXN2 expr inh inactive, S2 tox inactive, USP2a block inactive, IL1B secr inh inactive and USP1 inh inactive.
Screening CS(=O)(=O)N(CC(=O)Nc1ccc2c(c1)OCCO2)Cc1ccccc1 returned ATXN2 expr inh inactive, S2 tox inactive, USP2a block inactive, IL1B secr inh inactive and USP1 inh inactive.
For Cc1ccc(/C=N\NC(=O)COc2ccc(C)cc2[N+](=O)[O-])cc1 the results were ATXN2 expr inh inactive, S2 tox inactive, USP2a block inactive, IL1B secr inh inactive and USP1 inh inactive.
Screening Cc1cc(C)c(OCCCCNCc2ccccc2)c(Cl)c1 returned ATXN2 expr inh inactive, USP2a block inactive, IL1B secr inh -86.0 and USP1 inh inactive.
Screening Cc1ccc(-c2c[n+](Cc3ccc(Cl)c(Cl)c3)c3n2CCC3)cc1 returned ATXN2 expr inh inactive, S2 tox inactive, USP2a block inactive, IL1B secr inh -79.0 and USP1 inh inactive.
`O=C(COC(=O)CCNS(=O)(=O)c1ccccc1)NC(=O)c1ccccc1` gave ATXN2 expr inh inactive, S2 tox inactive, USP2a block inactive, IL1B secr inh inactive and USP1 inh inactive.
